High-throughput results as filed in PubChem BioAssay.
This is a sample that favours compounds with a hit; in the whole collection about 18% have one here.
TGFb SMAD3 inh – inhibitors of TGF-b signaling; Potency, µM (doses to about 46.1 µM), actives largely listed as inhibitors; actives 1.2% (n = 410,000); HepG2 CAGA-GFP TGF-b/SMAD3 reporter, GFP fluorescence, 18 h; TGF-beta stimulated, 500 pg/mL final; note: nearly all actives have a fitted effect of over 65% in size
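GFP signal (ex488/em500-530) from TGF-beta-stimulated HEPG2 CAGA-GFP cells, 500 pg/mL final, 18 h at 37 degrees C in DMEM plus 1% FBS, normalized to unstimulated and DMSO-stimulated controls.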
TDP1 inh – blocks human tyrosyl-DNA phosphodiesterase 1. recombinant TDP1, AlphaScreen DNA substrate cleavage. Q9NUW8. actives 0.28% (n = 350,000). Potency, µM (series often up to 130 µM), actives largely listed as inhibitors; note: nearly all actives have a fitted effect of over 40% in size
Target sequence (Q9NUW8 whole entry, looked up): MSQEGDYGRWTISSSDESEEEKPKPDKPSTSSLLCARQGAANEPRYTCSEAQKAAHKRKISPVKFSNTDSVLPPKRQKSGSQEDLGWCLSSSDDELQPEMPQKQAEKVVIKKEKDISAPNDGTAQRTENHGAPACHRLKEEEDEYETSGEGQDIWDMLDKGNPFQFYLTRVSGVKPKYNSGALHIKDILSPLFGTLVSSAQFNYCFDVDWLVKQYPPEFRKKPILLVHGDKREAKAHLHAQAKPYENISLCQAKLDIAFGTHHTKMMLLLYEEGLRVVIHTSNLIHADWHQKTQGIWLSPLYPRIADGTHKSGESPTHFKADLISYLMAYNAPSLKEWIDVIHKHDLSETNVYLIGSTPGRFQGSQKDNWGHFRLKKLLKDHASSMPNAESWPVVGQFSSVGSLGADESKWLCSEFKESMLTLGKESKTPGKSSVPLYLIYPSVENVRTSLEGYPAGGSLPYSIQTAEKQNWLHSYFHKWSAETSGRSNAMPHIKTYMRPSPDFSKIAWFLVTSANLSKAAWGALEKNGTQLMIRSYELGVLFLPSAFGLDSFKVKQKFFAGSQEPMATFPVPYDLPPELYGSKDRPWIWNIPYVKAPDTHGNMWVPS
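Recombinant E. coli-expressed Tdp1 (1 nM) preincubated with compound 15 min at RT, then 5'-biotin/3'-phosphotyrosine-FITC DNA substrate (15 nM) added for 5 min. AlphaScreen beads (10 ug/ml) added, 10 min RT; tyrosine-FITC cleavage read as signal loss.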
DT40 TDP1 no CPT – qHTS for Inhibitors of human tyrosyl-DNA phosphodiesterase 1 (TDP1): qHTS in cells in absence of CPT. DT40 Tdp1-/- hTDP1 cells, no CPT, ATP luminescence, 48 h. AID 686978, 2013. actives 15% (n = 420,000). Potency, µM (titrated, usually from 46.2 µM), actives largely listed as inhibitors; note: nearly all actives have a fitted effect of over 55% in size
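DT40 Tdp1-/-;hTDP1 cells, no CPT (DMSO vehicle only), 400 cells/well; compounds pin-transferred; ≥48 hr, 37 °C; CellTiter-Glo 30 min RT dark, luminescence read.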
TDP1 cell CPT – DT40-hTDP1 cell growth loss with CPT; AID 686979; actives 12% (n = 420,000); chicken DT40 Tdp1-/-;hTDP1 cells + 20 nM CPT, ATP luminescence, 48 h; Potency, µM (doses to about 46.2 µM), usual class: inhibitors; note: nearly all actives have a fitted effect of over 55% in size
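Chicken DT40 Tdp1-/- cells complemented with human TDP1, 400 cells/well, exposed to compounds plus 20 nM camptothecin for at least 48 h at 37 C; viability read as ATP content by CellTiter-Glo luminescence.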
HepG2 viability – kills HepG2 cells in TGF-b inhibitor counter-screen; HepG2 CAGA-GFP viability, ATP luminescence, 18 h; Potency, µM (doses to about 46.1 µM), most hits filed as cytotoxic; actives 0.76% (n = 410,000); AID 588856
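HepG2 CAGA-GFP cells (1000/well, DMEM with 1% FBS) received compound, then TGF-beta at 500 pg/mL final, and were incubated 18 hours at 37 degrees C. Viability was read by CellTiter-Glo luminescence. Media-only wells were set as complete cell-killing and DMSO as no toxicity.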
IL1B secr inh – inflammasome signaling inhibition, IL-1 beta readout; THP-1 LPS/ATP IL-1B secretion, AlphaLISA, 16 h; active compounds read low; activity change, % at 57.5 µM; actives 4.7% (n = 360,000); in the data active = activity change below about -50%; inconclusive = mostly about -30% to -49%
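Secreted IL-1B measured by AlphaLISA bead assay after 16 h compound exposure of THP-1 cells; compounds (final up to 57.5 uM) added 1 h before LPS (250 ng/mL) and ATP (1.25 mM) stimulation; lower signal means less secretion.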
Of the large screens only hits and unclear results are named; the others gave an inactive call. Unless noted, calls come from the whole dose curve; as a rule, active = well fitted curve in the direction sought with a large enough effect; inconclusive = small, poorly fitted or top-dose-only effect, or another doubt; inactive = no such curve, though single readings can be large; an effect the other way counts as inactive or inconclusive.

Cc1coc2c1c(C)cc1oc(=O)c(CC(=O)NCc3ccc(Cl)cc3)c(C)c12	DT40 TDP1 no CPT inconclusive (no result: IL1B secr inh)
COc1ccc(CNC(=O)c2cc(-c3ccc(Br)s3)nc3ccccc23)c(OC)c1	DT40 TDP1 no CPT 14.6µM, TDP1 cell CPT inconclusive (no result: IL1B secr inh)
c1ccc(CN2CCN(C3=Nc4cccc5cccc3c45)CC2)cc1	DT40 TDP1 no CPT inconclusive, TDP1 cell CPT inconclusive, IL1B secr inh -90
CC(C)(C)[C@]1(O)CCN2CC3c4ccccc4CCc4cccc(c43)[C@@H]2C1 (stereo not given in full)	none (no result: TGFb SMAD3 inh, DT40 TDP1 no CPT, TDP1 cell CPT, HepG2 viability, IL1B secr inh)
Cc1ccc(C(=O)O)cc1NC(=S)NC(=O)c1ccc(COc2ccccc2)cc1	DT40 TDP1 no CPT inconclusive, TDP1 cell CPT inconclusive (no result: TDP1 inh)
CCCCCCCCN1C(=O)[C@H](CC(=O)N2CCOCC2)C[C@@]2(C(=O)OC)CC(C)(C)CC=C12	DT40 TDP1 no CPT 18µM, TDP1 cell CPT 21µM, IL1B secr inh inconclusive (no result: TGFb SMAD3 inh, TDP1 inh, HepG2 viability)
COc1cccc(Cn2c(=O)n(Cc3ccccc3)c(=O)c3c2c2cc(OC)ccc2n3C)c1	none (no result: IL1B secr inh)
CC(=O)OCC(=O)Nc1cc(C#N)cc(NC(=O)COC(C)=O)c1Cl	none (no result: TGFb SMAD3 inh, TDP1 inh, HepG2 viability, IL1B secr inh)
O=[N+]([O-])c1cc(S(=O)(=O)N2CCCC2)ccc1O	none
COc1cccc(-c2noc(C3CCCN(C(=O)c4cccc(F)c4)C3)n2)c1 (stereo not given)	DT40 TDP1 no CPT inconclusive, TDP1 cell CPT inconclusive (no result: TDP1 inh)
Cc1cc(F)ccc1NC(=O)CCS(=O)(=O)c1cccc2nsnc12	none (no result: IL1B secr inh)
CCCCCC(=O)Nc1cc(S(=O)(=O)N2CCOCC2)ccc1N1CCCCC1	TGFb SMAD3 inh inconclusive, DT40 TDP1 no CPT 21µM, TDP1 cell CPT inconclusive
O=C(Nc1cccc(C2=NCCN2)c1)Nc1cccc(C2=NCCN2)c1	DT40 TDP1 no CPT 7.3µM, TDP1 cell CPT 9.2µM, IL1B secr inh inconclusive
CCCCCCCCN1C(=O)[C@H](CC(=O)N2CCOCC2)C[C@@]2(C(=O)OC)CCCCC=C12	DT40 TDP1 no CPT 15µM, TDP1 cell CPT 18µM (no result: TGFb SMAD3 inh, TDP1 inh, HepG2 viability)
Cc1ccc(-c2noc(-c3ccccc3C(=O)N3CCCC3)n2)cc1	DT40 TDP1 no CPT 23µM, TDP1 cell CPT 16µM
CC(C)CCNC(=O)c1cc(-c2cccs2)nc2ccccc12	DT40 TDP1 no CPT inconclusive, TDP1 cell CPT inconclusive (no result: TDP1 inh)
Cc1cc(C)cc(NS(=O)(=O)CCCS(=O)(=O)Nc2cc(C)cc(C)c2)c1	TGFb SMAD3 inh inconclusive, DT40 TDP1 no CPT inconclusive, TDP1 cell CPT inconclusive, IL1B secr inh -81 (no result: TDP1 inh)
O=C(/C=C/c1ccco1)NC(=S)Nc1cccc(C(=O)O)c1	none (no result: TDP1 inh)
CC1c2ccccc2SC(CCCN(C)C)c2ccccc21 (stereo not given)	DT40 TDP1 no CPT inconclusive, TDP1 cell CPT 16µM, IL1B secr inh -52
COc1ccc(C(=O)c2ccc(C)cc2)c(OC)c1OC	DT40 TDP1 no CPT 18.4µM, TDP1 cell CPT 23.1µM (no result: TDP1 inh)
CC(NC(=O)c1ccccc1NC(=O)CN1CCN(c2ccccc2O)CC1)c1ccccc1 (stereo not given)	TGFb SMAD3 inh inconclusive, DT40 TDP1 no CPT inconclusive, TDP1 cell CPT inconclusive
O=C(C[C@H]1C[C@@H]2c3cc(NC(=O)c4ccc5c(c4)OCO5)ccc3O[C@@H]2[C@H](CO)O1)NCc1cc(F)ccc1F	DT40 TDP1 no CPT 26µM, TDP1 cell CPT inconclusive (no result: TDP1 inh)
CC[C@H](CO)NCCN[C@@H](CC)CO	none (no result: TGFb SMAD3 inh, DT40 TDP1 no CPT, TDP1 cell CPT, HepG2 viability, IL1B secr inh)
COC(=O)c1c(NC(=O)CN2C(=O)NC3(CCC(C)CC3)C2=O)sc2c1CCC2 (stereo not given)	DT40 TDP1 no CPT 16.4µM, TDP1 cell CPT 14.6µM
CCc1cc2c3c(c1)C1(C(=O)N3C(C)(C)C=C2C)C(C#N)=C(N)Oc2[nH]c(=O)[nH]c(=O)c21 (stereo not given)	TGFb SMAD3 inh inconclusive, DT40 TDP1 no CPT 3.3µM, TDP1 cell CPT 3.3µM
CC(C)CC(=O)Nc1c2c(nn1-c1cccc(Cl)c1)CS(=O)C2 (stereo not given)	none (no result: TDP1 inh)
